Assay results taken from the supplement of paper PMC3545927.
The other results are listed elsewhere or left out. The hit rate among all sequences tested is not known here.

Target: furin, P09958
Assay: furin cleavage Z-score vs untreated control; higher = more cleavage, active = 3.5 or more, inactive = 1 or less, 8 variable residues between constant flanks
Method in brief: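 Sequencing of released DNA, tagged with adapters by PCR, gave read counts used as abundance. That DNA was freed when purified furin cut N-terminally bead-bound 8-mer peptides fused to a cDNA oligonucleotide, in 0.01 ml reactions at 1:10 enzyme:substrate in 50 mM HEPES pH 7.5 with CaCl2 and NaCl, lasting 7.5, 15 or 30 min. The cleavage Z-score was the lowess-adjusted log count versus furin-free reactions, scaled by median absolute deviation.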

Sequence of furin, P09958 (P09958 whole entry): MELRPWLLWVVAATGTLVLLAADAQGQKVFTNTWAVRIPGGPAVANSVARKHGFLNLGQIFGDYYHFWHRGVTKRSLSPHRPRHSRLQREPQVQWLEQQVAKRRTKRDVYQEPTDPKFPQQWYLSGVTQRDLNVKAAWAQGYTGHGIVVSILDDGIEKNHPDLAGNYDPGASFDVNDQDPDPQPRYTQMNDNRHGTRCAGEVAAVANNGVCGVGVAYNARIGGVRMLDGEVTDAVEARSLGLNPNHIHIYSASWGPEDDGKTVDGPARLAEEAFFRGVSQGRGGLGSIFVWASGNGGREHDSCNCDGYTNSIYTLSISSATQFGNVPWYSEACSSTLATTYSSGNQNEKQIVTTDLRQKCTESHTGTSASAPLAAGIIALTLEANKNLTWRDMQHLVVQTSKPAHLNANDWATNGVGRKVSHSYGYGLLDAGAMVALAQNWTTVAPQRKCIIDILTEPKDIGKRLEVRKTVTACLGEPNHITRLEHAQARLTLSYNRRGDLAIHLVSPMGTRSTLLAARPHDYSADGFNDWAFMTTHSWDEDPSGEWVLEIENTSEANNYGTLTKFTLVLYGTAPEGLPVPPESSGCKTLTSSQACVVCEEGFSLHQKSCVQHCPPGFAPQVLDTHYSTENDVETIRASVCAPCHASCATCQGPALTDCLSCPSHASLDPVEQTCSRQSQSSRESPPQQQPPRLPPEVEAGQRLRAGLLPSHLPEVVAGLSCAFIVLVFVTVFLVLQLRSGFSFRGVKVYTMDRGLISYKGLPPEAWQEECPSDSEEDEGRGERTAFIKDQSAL

Sequence	furin cleavage Z-score (7.5 min)	furin cleavage Z-score (15 min)	furin cleavage Z-score (30 min)
CALPYIEQGMAGNASASA [HC1018]	-0.393 (inactive)	-0.653 (inactive)	2.95
CALRSRSGRSAGNASASA [FS-57]	4.75 (active)	5.58 (active)	4.32 (active)
CALRSRWGRSAGNASASA [FS-1370]	6.03 (active)	5.71 (active)	6.06 (active)
CAQRERSGRSAGNASASA [FS-1057]	4.28 (active)	6.49 (active)	6.16 (active)
CAQQHRQGRSAGNASASA [FS-1391]	6.09 (active)	6.71 (active)	6.63 (active)
CALRLRKGRSAGNASASA [FS-613]	2.52	2.83	0.738 (inactive)
CAEQGRQGRSAGNASASA [FS-416]	-1.07 (inactive)	-0.0349 (inactive)	0.708 (inactive)
CAQDPRSGRSAGNASASA [FS-846]	0.797 (inactive)	-0.812 (inactive)	-0.37 (inactive)
CATNSRGENCAGNASASA [HC1504]	0.0549 (inactive)	0.267 (inactive)	0.425 (inactive)
CATTPCSGSAAGNASASA [HC1923]	0.77 (inactive)	-1.08 (inactive)	-0.465 (inactive)
CATGDFDSVIAGNASASA [HC883]	-0.133 (inactive)	-1.34 (inactive)	-0.511 (inactive)
CAGSFRSLRSAGNASASA [FS-433]	-0.832 (inactive)	-0.397 (inactive)	-0.333 (inactive)
CANRGIGKRSAGNASASA [FS-65]	7.18 (active)	8.2 (active)	7.79 (active)
CAKRRLQKRSAGNASASA [FS-1638]	11.7 (active)	9.73 (active)	9.24 (active)
CAGSFRGKRSAGNASASA [FS-1206]	11.1 (active)	11.4 (active)	8.01 (active)
CANLMRPKRSAGNASASA [FS-137]	11.8 (active)	11.3 (active)	8.61 (active)
CACQRGYKGVAGNASASA [HC1166]	-1.45 (inactive)	-3.75 (inactive)	-2.51 (inactive)
CAEWEVPCHRAGNASASA [HC2448]	1.07	2.14	0.904 (inactive)
CAIGSVGLGKAGNASASA [HC1080]	1.13	0.942 (inactive)	-0.856 (inactive)
CAETPCSGSWAGNASASA [HC1832]	-0.56 (inactive)	-0.454 (inactive)	-0.69 (inactive)
CAGINAVAYYAGNASASA [HC866]	-0.468 (inactive)	-1.09 (inactive)	-1.09 (inactive)
CARSRKEVELAGNASASA [FS-2089]	0.0687 (inactive)	0.38 (inactive)	-1.75 (inactive)
CALRKYPKRSAGNASASA [FS-358]	0.0194 (inactive)	0.839 (inactive)	1.49

Sequence	furin cleavage Z-score (7.5 min)	furin cleavage Z-score (15 min)	furin cleavage Z-score (30 min)
CALKRRGKRSAGNASASA [FS-350]	12.2 (active)	12.5 (active)	8.44 (active)
CACGGRGKRSAGNASASA [FS-14]	8.41 (active)	9.33 (active)	7.54 (active)
CALKPRPKRSAGNASASA [FS-609]	10.8 (active)	12.3 (active)	9.88 (active)
CARKRAQKRSAGNASASA [FS-1064]	8.12 (active)	9.12 (active)	7.74 (active)
CADELRGKRSAGNASASA [FS-754]	-0.105 (inactive)	0.269 (inactive)	-1.01 (inactive)
CAEVPCHRDSAGNASASA [HC2391]	0.533 (inactive)	1.52	1.63
CAFVSLLAPGAGNASASA [HC360]	-0.325 (inactive)	-1.4 (inactive)	-1.08 (inactive)
CAEVPCHDPSAGNASASA [HC2371]	0.427 (inactive)	1.64	0.537 (inactive)
CAEVPCHRYSAGNASASA [HC2389]	0.533 (inactive)	1.28	1.5
CADLMEECSQAGNASASA [HC1805]	-0.946 (inactive)	-0.224 (inactive)	-0.925 (inactive)
CALKRMQKRSAGNASASA [FS-610]	12.7 (active)	13.3 (active)	10.5 (active)
CAEALRQKRAAGNASASA [FS-227]	6.68 (active)	7.12 (active)	5.04 (active)
CAEAMTRYSAAGNASASA [HC1541]	-0.217 (inactive)	0.448 (inactive)	-0.963 (inactive)
CAHLVRQKRAAGNASASA [FS-1008]	10.3 (active)	10.1 (active)	7.65 (active)
CATTPCSGPWAGNASASA [HC1919]	-0.176 (inactive)	1.46	0.343 (inactive)
CAFVLNNTRPAGNASASA [HC429]	-0.02 (inactive)	0.46 (inactive)	-0.424 (inactive)
CARARRRSAEAGNASASA [FS-2889]	2.93	2.98	4.07 (active)
CARARRRTPTAGNASASA [FS-1995]	0.355 (inactive)	2.75	0.804 (inactive)
CARARKLADEAGNASASA [FS-2887]	0.23 (inactive)	-0.74 (inactive)	-2.19 (inactive)
CARRLREAVQAGNASASA [FS-2071]	0.989 (inactive)	-0.0587 (inactive)	2.28
CARARRSMDEAGNASASA [FS-2203]	10.2 (active)	11.1 (active)	8.05 (active)
CARARRLRREAGNASASA [FS-288]	12.9 (active)	12.3 (active)	9.18 (active)
CARRLRARREAGNASASA [FS-291]	9.55 (active)	8.95 (active)	6.29 (active)
